Measured values published in the supplement of paper PMC3334620.
Over roughly 33,000 sequences, “E-score (-0.5 to 0.5)” has its median near -0.011; the highest 2% begin near 0.28. Shown is part of a subset that was picked to be rich in the highest values.

These sequences were tested against T1, Gcr1 (UniProt P07261) (assay: PBM E-score (8-mer binding enrichment) (E-score (-0.5 to 0.5)); higher = stronger / more preferred TF binding). Settings: protein concentration: 100 nM; construct: GST-full length.
T1 sequence: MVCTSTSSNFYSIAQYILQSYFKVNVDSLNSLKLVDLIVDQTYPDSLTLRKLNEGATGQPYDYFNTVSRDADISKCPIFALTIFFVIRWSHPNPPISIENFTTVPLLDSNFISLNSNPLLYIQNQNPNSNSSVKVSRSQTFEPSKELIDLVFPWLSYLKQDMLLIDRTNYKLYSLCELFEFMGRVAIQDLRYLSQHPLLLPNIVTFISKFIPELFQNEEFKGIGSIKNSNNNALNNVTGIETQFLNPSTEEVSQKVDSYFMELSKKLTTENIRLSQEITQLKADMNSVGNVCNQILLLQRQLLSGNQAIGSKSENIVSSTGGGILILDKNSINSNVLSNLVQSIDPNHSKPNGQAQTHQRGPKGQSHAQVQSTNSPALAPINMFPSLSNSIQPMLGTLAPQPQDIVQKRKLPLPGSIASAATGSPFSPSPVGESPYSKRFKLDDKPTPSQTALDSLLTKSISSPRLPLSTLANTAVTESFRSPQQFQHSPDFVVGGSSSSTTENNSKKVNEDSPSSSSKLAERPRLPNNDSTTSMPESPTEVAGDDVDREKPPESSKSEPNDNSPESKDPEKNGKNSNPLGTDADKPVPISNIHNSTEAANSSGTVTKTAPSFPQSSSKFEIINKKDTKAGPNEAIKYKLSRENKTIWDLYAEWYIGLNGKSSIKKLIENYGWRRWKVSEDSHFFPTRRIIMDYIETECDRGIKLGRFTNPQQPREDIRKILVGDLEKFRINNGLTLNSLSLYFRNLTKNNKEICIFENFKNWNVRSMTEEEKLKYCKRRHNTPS
Protocol: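 Universal 'all 10-mer' protein binding microarrays (Agilent AMADID 015681) probed with GST-tagged S. cerevisiae TFs (full-length or DBD) made by in vitro transcription/translation (PURExpress), about 100-200 nM. Bound TF was detected with fluorescent anti-GST. Each ungapped 8-mer (which stands for itself and its reverse complement) is scored by the PBM enrichment score (E-score), a modified Wilcoxon-Mann-Whitney statistic from -0.5 to +0.5, computed with the Universal PBM Analysis Suite. Scale: above 0.35 generally sequence-specific binding.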

Row | Sequence | PBM E-score
1 | CCGACATA | 0.0516
2 | AGTCTAGC | 0.0246
3 | CACGAAGA | -0.098
4 | CGGATCCA | 0.235
5 | ACCCACAC | -0.0404
6 | AGACGCAG | 0.0695
7 | AGCAACCC | 0.00142
8 | ATAATTAC | 0.0678
9 | AGACGCCT | 0.327
10 | TAATGGCA | 0.295
11 | ATTCGAAT | 0.0645
12 | ACTCGTTC | -0.0676
13 | AGCCCGTG | -0.0206
14 | GGCACCTA | 0.281
15 | TCTAGGAA | 0.105
16 | AATCTGGC | 0.0826
17 | CGCATCTC | 0.0271
18 | GGGCACGA | 0.0341
19 | GGAACCTA | 0.401
20 | AGTAGAAC | 0.0351
21 | AAAGAGAA | 0.022
22 | ACTTCCGA | 0.0686
23 | AGAAAGGA | -0.143
24 | CTTTCGAA | -0.0912
25 | AATACTGA | 0.0152

Row | Sequence | PBM E-score
26 | ACAGCTCA | -0.146
27 | AACAGGTA | 0.269
28 | CAGGATCA | -0.179
29 | GACTGTCA | -0.154
30 | ATGTTGTC | -0.117
31 | AAGACGCT | 0.218
32 | AACATCCA | 0.193
33 | ACAGGATA | 0.177
34 | CGGGCGCA | 0.0492
35 | AGGCTACC | 0.0739
36 | CTAGCACC | 0.31
37 | AGACCGCT | -0.2
38 | TCGCCTAA | 0.0844
39 | GTCAGAAA | 0.0237
40 | GATTCGCC | 0.0655
41 | ACTACCAC | 0.101
42 | AAGTGGAA | 0.41
43 | CACTAACG | 0.00491
44 | CAAGAAAA | 0.248
45 | ATGGTGCC | 0.227
46 | GGCCCGCA | -0.0485
47 | CCAGTAAG | 0.222
48 | AAAGCCAA | 0.0021
49 | AGTAGAAG | 0.327
50 | GATACCAC | 0.329

Row | Sequence | PBM E-score
51 | ACCGTTAA | -0.119
52 | AGGGCGCG | 0.194
53 | CTACTATA | 0.282
54 | GCCGGCGC | 0.0181
55 | ACCACTAT | 0.356
56 | ATATGCTA | 0.115
57 | AGTCCCGA | -0.15
58 | CGGACACC | 0.0465
59 | ACGAAGAA | -0.0157
60 | CACCACCG | -0.0609
61 | AGGGTTCA | -0.118
62 | TACCCGGA | -0.0492
63 | ACCGGAGG | -0.09
64 | GCCACTCC | -0.045
65 | CCCCTGTA | 0.284
66 | GTTACCCA | -0.141
67 | GATTAGGC | -0.0727
68 | AGCGCCCG | 0.272
69 | CTGCCGAA | -0.0682
70 | GACTGGAA | 0.325
71 | GGTGCCGA | 0.285
72 | AGGGAGCA | -0.171
73 | CACTGATC | -0.142
74 | ATACGAAG | 0.293
75 | GCTCGCGA | 0.0716

Row | Sequence | PBM E-score
76 | GAATCCAA | 0.309
77 | CCCCAAGC | -0.00278
78 | CGACGCCC | 0.287
79 | TGGATTAA | 0.0316
80 | CTTCCGAC | -0.00712
81 | AGGCAGAT | 0.0845
82 | AGCACGCT | -0.123
83 | GGAAGGCA | 0.0904
84 | GCCTGTAA | 0.109
85 | GAGATCCA | 0.174
86 | AGCAGCCA | 0.35
87 | AGATGAGG | -0.0257
88 | ATCATCCG | -0.191
89 | AATGGGAT | 0.28
90 | GAGCATCC | 0.398
91 | AAAGGGTG | -0.0719
92 | AGTGGACC | -0.0505
93 | GCTCGACC | 0.00687
94 | CGAGTCCC | 0.168
95 | GATGCGCA | 0.134
96 | CTACAGGA | 0.204
97 | GGCGCCAC | 0.253
98 | GAAGAGCA | -0.0362
99 | GCCAGCCC | -0.0556
100 | CGGGCACC | 0.376

Row | Sequence | PBM E-score
101 | CGAACCAA | -0.0751
102 | TCGTTTCA | 0.077
103 | CTAGTGTA | 0.127
104 | CTGGCACA | -0.0796
105 | AATACAAT | -0.0331
106 | CGTGGAAA | 0.0989
107 | ATTTGGGG | 0.23
108 | ATACAGGC | 0.223
109 | ACACGTGG | 0.0635
110 | TCCAAAAA | 0.253
111 | ACCTATAA | 0.0515
112 | AGAGCGCC | 0.0412
113 | CTGGATCC | 0.346
114 | AAGAGGCG | 0.0559
115 | AGGCCAGC | -0.196
116 | ATAAGAAG | 0.381
117 | ACCTGTAA | -0.0579
118 | CCAGCGTC | 0.314
119 | GCGTCTTA | 0.239
120 | CGAGCCAA | -0.00353
121 | GATGGATA | 0.0193
122 | CTCCCCGC | 0.196
123 | GCGCCTAC | 0.256
124 | AGGACGCA | 0.0414
125 | AAGCTGCT | 0.185

Row | Sequence | PBM E-score
126 | AAGATTCC | 0.271
127 | AACTGATC | -0.114
128 | AGGTTCCG | 0.205
129 | ACACGCAA | 0.127
130 | CCCGGATC | 0.256
131 | GACCTAGC | -0.152
132 | AGATGAGC | -0.102
133 | AAATCTGC | 0.0369
134 | ATCCCCGA | 0.0266
135 | CAAGAAGA | 0.354
136 | TATAGGAA | 0.318
137 | AATACAGT | -0.0143
138 | GAGTGATA | -0.122
139 | AAGAAGCT | 0.386
140 | CTCCACTC | 0.022
141 | CGTTCCCA | -0.0578
142 | CGGATCAG | 0.11
143 | CGTATAAA | 0.32
144 | GTACTGGA | 0.235
145 | AGTGAGAC | -0.352
146 | GATGCCGA | 0.335
147 | ACAAGAAG | 0.415
148 | ATGCGCTC | 0.0347
149 | TAACCTGA | -0.2
150 | CCGCCCTA | -0.0561

Row | Sequence | PBM E-score
151 | AGGAATCG | 0.294
152 | TCTGCCAA | 0.00421
153 | ACCCTAGT | -0.0547
154 | ATAATGGG | 0.326
155 | GGCTTCTA | 0.297
156 | CAGGTCAA | -0.173
157 | GCGCAGAC | -0.167
158 | ACATTCCT | 0.0561
159 | CCCTCCGG | -0.0226
160 | ACATCTAC | -0.0726
161 | AGGCCGCG | 0.0497
162 | ATAGGAAC | 0.319
163 | AATACTGT | 0.0108
164 | CAGTGGGC | -0.0102
165 | CTGGCGCA | -0.119
166 | CCCGAGAC | 0.0132
167 | CGCAGCAG | 0.0351
168 | ACTTGACT | -0.0523
169 | ACGTCCAC | 0.104
170 | CAAGTGGA | 0.181
171 | CGGAACCC | 0.348
172 | GTGGGAGA | 0.0205
173 | AAGCAACC | 0.0616
174 | AAGCTCCG | 0.00534
175 | CCAGCAGC | 0.272

Row | Sequence | PBM E-score
176 | GGGGCACA | -0.0447
177 | AGGTATCA | 0.0276
178 | CGTTCCTA | 0.15
179 | GCGTATAC | 0.156
180 | ACACTAGG | -0.176
181 | CGGGCAGA | -0.0209
182 | AAGCCGAT | -0.0786
183 | ATTTTTTG | 0.228
184 | AGTGGCAG | 0.287
185 | ATGTTCCG | -0.119
186 | CCCGAACA | -0.00034
187 | CGCAACCA | 0.147
188 | AGGCTTGG | 0.0323
189 | CTATTGGC | 0.0102
190 | GCGGCGCA | -0.064
191 | GTAGCTAA | -0.0197
192 | GATATTGC | 0.00295
193 | CAGCACCC | 0.277
194 | ATAGGTCG | 0.0752
195 | GGCACCCA | 0.381
196 | CTGGTCAA | 0.0775
197 | GCTGCCAC | 0.301
198 | AACCAGAT | 0.228
199 | CGGCTACC | 0.0369
200 | CGTCCAGA | 0.233

Row | Sequence | PBM E-score
201 | CGCTTCCC | 0.273
202 | TACTGGAA | 0.446
203 | GTCCGCAC | -0.0732
204 | AGTAACTC | -0.155
205 | CAGTTCGG | 0.0773
206 | CCGAACTC | -0.0172
207 | CCAGAAGC | 0.357
208 | AGCCACTG | 0.11
209 | ATACCGGG | 0.208
210 | ACCTATAG | 0.161
211 | AACTTCGT | 0.173
212 | ACAGCCGC | -0.0946
213 | CGTGCCGA | -0.0978
214 | GTGCACTA | -0.146
215 | CCGGCACC | 0.28
216 | GAGTCCAC | 0.257
217 | GTTCATCA | 0.108
218 | CGGAGTCC | 0.281
219 | CTCGGCGC | 0.159
220 | GTTCCAAC | 0.0801
